Results taken from PubChem BioAssay AID1508625 (Wald Lab, School of Medicine, Case Western Reserve …, 2021).

Assay: small molecules boosting NK-mediated OVCAR3 lysis – imaging, primary NK cells, calcein-AM imaging, primary screen (AID 1508625);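 also: compound given to NK cells 16 h before adding targets at 1.5 to 1 ratio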;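 as to z-score: more negative robust z means stronger NK killing of tumor cells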
Details: OVCAR3 lysis by primary NK cells, at 5 µM; z-score: measured here: robust Z-score, single-point normalisation

Row | Compound | corrected activity, negative = more killing [%] | z-score
1 | CCc1cc(=O)oc2c(C)c(OCC(=O)c3cccc(OC)c3)ccc12 | -4.48 | -1.67
2 | COc1ccc(C2NC(=O)c3c(sc4c3CCCC4)N2)cc1OC (centres undefined) | -2.78 | -1.1
3 | CC1=NNC(=O)C1CCC(=O)NN=Cc1ccncc1 (centres undefined) | -4.86 | -2.12
4 | Cc1ccc(NC(=O)Cc2[nH]c3ccccc3c2Sc2ccccc2)cc1 | -1.55 | -0.584
5 | Cc1cc(Br)ccc1NC(=O)CCNC(=O)Cn1cnc2sc3c(c2c1=O)CCCC3 | -0.281 | -0.0893
6 | Cc1ccc(Cl)cc1-n1c(CCC(=O)O)ccc1-c1ccccc1 | 1.25 | 0.373
7 | CCc1ccc(-n2c(C)nc3cc(C(=O)NCc4cccnc4)ccc32)cc1 | -5.32 | -1.43
8 | COCCNC(=O)c1ccc2snnc2c1 | -3.88 | -1.16
9 | CC(=NNC(=S)Nc1cccc(C)c1)c1cccc(N)c1 | -5.28 | -2.08
10 | Cc1ccc(C(=O)Nc2cccc3c2C(=O)c2ccccc2C3=O)o1 | -2.82 | -1.16
11 | CN1C(=O)c2ccccc2Sc2ccc(C(=O)O)cc21 | -8.06 | -2.17
12 | COc1ccc(NC(=O)CN(C)S(=O)(=O)c2cccs2)cc1OC | -4.46 | -1.26
13 | Cc1ccc(C(=O)N2C(=O)C(c3ccccc3)Oc3ccccc32)cc1 (centres undefined) | -10.8 | -3.35
14 | CCCCNCC(=O)Nc1ccc(Br)cc1 | -5.05 | -1.88
15 | CC(Oc1cccc(Cl)c1)C(=O)ON=C(N)c1ccncc1 (centres undefined) | 0.422 | 0.235
16 | CCOc1cc(C(=S)N2CCCCC2)ccc1OC(=O)c1ccc(OC)cc1 | -5.85 | -2.2
17 | O=C1c2ccccc2C(=O)N1CCCCCCN1CCN(c2cccc(Cl)c2)CC1 | -4.02 | -0.848
18 | CN(C)CCSc1nnnn1-c1ccccc1 | -4.18 | -1.86
19 | CC(C)NCCCCOc1ccccc1-c1ccccc1 | 1.68 | 0.626
20 | CCn1cnc2sc(C(=O)Nc3cccc([N+](=O)[O-])c3)c(C)c2c1=O | -2.56 | -0.931
21 | CC1=C(C(=O)Nc2cccc(Cl)c2)C(c2cccc(Cl)c2)NC(=O)N1 (centres undefined) | -1.94 | -0.84
22 | CCC(Oc1ccccc1)C(=O)N1CCC(C(N)=O)CC1 (centres undefined) | -2.95 | -1.64
23 | CCc1ccc(NC(=O)c2ccccc2NC(=O)c2cccc(OC)c2)cc1 | 1.91 | 1.06
24 | O=C1c2ccccc2C(=O)N1C1C(=O)N(c2cccc(C(F)(F)F)c2)C1c1ccc(F)cc1 (centres undefined) | -1.28 | -0.397
25 | COc1ccc([N+](=O)[O-])cc1N=Cc1ccc(N(C)C)cc1 | -10 | -2.12
26 | Clc1ccc(OCCN2CCc3ccccc3C2)cc1 | -1.86 | -1.03
27 | CCSc1ccc(NC(=O)CC2c3ccccc3Oc3ccccc32)cc1 | -7.71 | -2.39
